Assay results taken from PubChem BioAssay.
Calls of active or inactive are those of the source.

Assays:
[1] = test system: Plasmodium falciparum Sir2 (PF13_0152, Sir2A); test: Plasmodium falciparum Sir2A binding compounds – biochemical, small-molecule microarray, 635 nm fluorescence, primary screen (AID 1098); details: fluorescence 635 nm, higher = more signal;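 also: score merges spot fluorescence intensity with its signal-to-noise ratio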
[2] = probe aDKK1 binding to arrayed compounds – biochemical, biotinylated probe, 635/667 nm fluorescence, primary screen (AID 1099); details: small-molecule microarray, higher = more signal;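 also: score merges 667nm spot fluorescence with signal to noise across triplicate slides; reference of the scale not given here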
[3] = probe aCHRDL2 binding to arrayed compounds – biochemical, biotinylated probe, 635/667 nm fluorescence, primary screen (AID 1100); details: small-molecule microarray, higher = more signal
[4] = change in splice reporter luminescence, either direction, cell-based, HEK293, spliceosome inhibition project, primary screen (AID 1101); details: HEK293 splicing luciferase reporter, 24 h, higher = more signal, called active from +8 up or from −8 down;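 also: HEK293 cells carrying a splicing-competent luciferase reporter gene; test concentration not given here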
[5] = target: Fibroblast growth factor 10 (Homo sapiens) (UniProt O15520); test: compounds binding fibroblast growth factor 10 – biochemical, small-molecule microarray, 635 nm fluorescence, primary screen (AID 1102); details: FGF10 binding, fluorescence 635 nm, higher = more signal
Chain of Fibroblast growth factor 10 (Homo sapiens) (O15520 whole entry, looked up): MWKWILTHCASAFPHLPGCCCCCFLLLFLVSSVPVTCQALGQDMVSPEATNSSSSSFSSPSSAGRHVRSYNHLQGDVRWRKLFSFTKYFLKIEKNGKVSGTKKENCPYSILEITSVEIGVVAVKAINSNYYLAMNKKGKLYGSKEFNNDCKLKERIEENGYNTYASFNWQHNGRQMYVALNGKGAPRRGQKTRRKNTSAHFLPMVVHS

[6] = test system: glycogen synthase kinase-3 (GSK3A per assay name; protocol says GSK3B); test: compounds binding glycogen synthase kinase-3 – biochemical, small-molecule microarray, 635 nm fluorescence, GSK3A, primary screen (AID 1103); details: fluorescence 635 nm, higher = more signal; also: the record names both GSK3A and GSK3B
[7] = target: Epidermal growth factor receptor (Homo sapiens) (UniProt P00533); test: compounds binding epidermal growth factor receptor – biochemical, small-molecule microarray, 635 nm fluorescence, primary screen (AID 1104); details: EGFR binding, higher = more signal;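 also: score merges 667 nm emission intensity with spot signal to noise over triplicate slides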
Chain of Epidermal growth factor receptor (Homo sapiens) (P00533 whole entry, looked up): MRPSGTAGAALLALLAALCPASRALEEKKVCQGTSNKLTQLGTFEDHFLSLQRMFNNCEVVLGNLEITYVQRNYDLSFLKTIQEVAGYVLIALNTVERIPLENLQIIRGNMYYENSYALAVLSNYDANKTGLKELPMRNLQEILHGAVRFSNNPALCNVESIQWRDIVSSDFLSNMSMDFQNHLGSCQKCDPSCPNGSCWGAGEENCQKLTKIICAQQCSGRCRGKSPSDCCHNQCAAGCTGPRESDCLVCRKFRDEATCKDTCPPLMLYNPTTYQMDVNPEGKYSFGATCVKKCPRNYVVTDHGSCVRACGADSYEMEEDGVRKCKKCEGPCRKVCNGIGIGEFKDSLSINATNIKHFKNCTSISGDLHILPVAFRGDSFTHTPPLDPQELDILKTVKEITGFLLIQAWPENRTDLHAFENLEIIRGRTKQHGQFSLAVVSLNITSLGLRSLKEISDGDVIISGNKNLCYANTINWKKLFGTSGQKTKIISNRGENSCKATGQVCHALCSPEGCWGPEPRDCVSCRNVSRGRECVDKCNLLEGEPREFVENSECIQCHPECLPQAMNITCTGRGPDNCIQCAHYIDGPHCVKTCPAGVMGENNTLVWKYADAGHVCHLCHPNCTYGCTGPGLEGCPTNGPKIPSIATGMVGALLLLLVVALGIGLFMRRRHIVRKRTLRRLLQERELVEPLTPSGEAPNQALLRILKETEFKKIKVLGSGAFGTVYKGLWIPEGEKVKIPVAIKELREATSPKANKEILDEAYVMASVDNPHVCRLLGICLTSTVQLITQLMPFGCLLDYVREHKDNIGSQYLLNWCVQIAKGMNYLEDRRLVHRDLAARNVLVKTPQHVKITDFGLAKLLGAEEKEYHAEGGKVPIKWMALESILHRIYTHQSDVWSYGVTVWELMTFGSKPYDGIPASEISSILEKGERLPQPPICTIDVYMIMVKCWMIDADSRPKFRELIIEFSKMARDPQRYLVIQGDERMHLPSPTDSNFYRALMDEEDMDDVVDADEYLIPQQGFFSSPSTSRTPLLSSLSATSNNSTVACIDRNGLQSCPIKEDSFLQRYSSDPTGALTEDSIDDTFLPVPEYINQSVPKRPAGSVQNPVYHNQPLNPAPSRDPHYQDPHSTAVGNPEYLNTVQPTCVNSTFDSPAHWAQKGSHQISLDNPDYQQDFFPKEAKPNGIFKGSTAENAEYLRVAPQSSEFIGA

[8] = target: Follistatin-related protein 3 (Homo sapiens) (UniProt O95633); test: compounds binding follistatin-related protein 3 – biochemical, small-molecule microarray, 635 nm fluorescence, primary screen (AID 1105); details: FSTL3 binding, higher = more signal;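 also: score merges emission near 667 nm and signal to noise per printed spot across three slides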
Chain of Follistatin-related protein 3 (Homo sapiens) (O95633 whole entry, looked up): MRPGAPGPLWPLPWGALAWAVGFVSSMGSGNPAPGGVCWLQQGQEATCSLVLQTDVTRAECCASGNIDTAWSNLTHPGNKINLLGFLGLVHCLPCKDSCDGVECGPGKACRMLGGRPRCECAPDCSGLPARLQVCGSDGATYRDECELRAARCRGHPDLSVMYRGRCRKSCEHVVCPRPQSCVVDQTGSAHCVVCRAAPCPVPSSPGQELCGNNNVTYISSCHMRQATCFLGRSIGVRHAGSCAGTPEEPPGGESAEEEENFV

[9] = target: Dickkopf-related protein 1 (Homo sapiens) (UniProt O94907); test: small molecules binding DKK1 protein – biochemical, small-molecule microarray, 635 nm fluorescence scan, primary screen (AID 1106); details: higher = more signal;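 also: score merges emission near 667 nm with signal to noise over three replicate slides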
Chain of Dickkopf-related protein 1 (Homo sapiens) (O94907 whole entry, looked up): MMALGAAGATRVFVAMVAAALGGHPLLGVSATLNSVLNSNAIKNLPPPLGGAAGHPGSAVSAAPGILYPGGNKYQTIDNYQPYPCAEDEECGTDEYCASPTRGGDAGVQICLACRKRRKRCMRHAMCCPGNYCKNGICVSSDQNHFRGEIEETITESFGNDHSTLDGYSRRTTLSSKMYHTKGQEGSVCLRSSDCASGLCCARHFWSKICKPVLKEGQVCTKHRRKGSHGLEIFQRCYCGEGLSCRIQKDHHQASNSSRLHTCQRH

[10] = test system: Inhibin beta A chain (activin A); test: small molecules binding activin A – biochemical, small-molecule microarray, 635 nm fluorescence scan, primary screen (AID 1107); details: INHBA, higher = more signal;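 also: mouse activin A protein probed at 4.33 µg/mL on printed slides; score merges bound-protein fluorescence near 667 nm with spot signal-to-noise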

Structure (SMILES)	composite z-score [1]	composite z-score [2]	composite z-score [3]	z-score [4]	composite z-score [5]	composite z-score [6]	composite z-score [7]	composite z-score [8]	composite z-score [9]	composite z-score [10]
CCOC(=O)c1cn(C[C@H](Cc2ccccc2)NC(=O)N[C@H](CO)CCc2oc(C(C)=O)c(C(=O)OC)c2C(=O)OC)nn1	0.559	0.0549	-0.398	-1.1 (inactive)	1.37	1.28	0.956	1.49	1.1	-0.0083
CN(C)c1ccc(C(O)C2C=CC3C(=O)N(Cc4ccccc4)C(=O)C3N2n2cnnc2)cc1 (stereo not given)	0.491	-0.393	0.562	-0.394 (inactive)	0.13	-0.56	0.268	-0.0523	0.114	1.28
O=C1N(Cc2ccccc2)c2ccccc2C[C@@]12COC(c1ccc(OCCCO)cc1)=N2	1.32	1.79	1.12	-0.136 (inactive)	0.596	1.31	-0.433	0.0633	-0.318	1.13
Cc1ccc(S[C@]2(C(=O)NC3CC3)CC(=O)N(C(C)C)[C@@H]2c2ccc(CO)cc2I)cc1	1.37	-0.299	0.812	-1.89 (inactive)	0.377	-0.122	-0.638	0.101	-1.37	0.318
COCCOC(=O)N1C(=O)[C@@]2(c3cc(C#CCC(C(=O)OC)C(=O)OC)ccc31)[C@H](C(=O)Nc1nc3ccccc3s1)[C@H]1C(=O)O[C@H](c3ccccc3)[C@H](c3ccccc3)N1[C@@H]2c1ccc(O)cc1	1.42	0.0737	0.309	-0.88 (inactive)	1.34	1.3	0.861	1.41	1.06	0.157
CCC(CC)C(O)C1C=CC2C(=O)N(c3ccccc3)C(=O)C2N1Nc1ccccc1F (stereo not given)	1.17	0.373	0.481	-0.115 (inactive)	0.412	0.554	0.0005	0.226	-0.445	0.704
COc1ccc([Si](C)(C)[C@H]2[C@H](CCO)O[C@@]3(C(=O)N(Cc4cccc(N(C=O)c5ccccc5)c4)c4ccccc43)[C@@H]2C)cc1	1.14	-0.305	-0.777	-1.53 (inactive)	1.33	1.29	0.406	1.08	0.469	0.013
NC(=O)N1C(=O)C2C(C1=O)C1C=C(CCCO)C2C(c2ccc(CN3CCCC3)cc2)N1Cc1cc2c(cc1Br)OCO2 (stereo not given)	-0.0167	-0.204	0.228	0.343 (inactive)	0.325	0.177	-0.287	-0.0816	0.388	0.45
CCOC(=O)C1=CCC(c2cc3ccccc3[nH]2)N(CCN2CC(C(=O)OCC)=CCC2c2cc3ccccc3[nH]2)C1 (stereo not given)	0.497	0.237	0.368	-1.3 (inactive)	0.631	1.03	0.149	0.673	0.0665	1.14
C=C(CCCC)C(=O)CC[C@@H](OC(=O)c1ccccc1-c1ccccc1C(=O)O)c1ccccc1OCCO	0.776	-0.286	-0.543	2.3 (inactive)	1.27	-0.121	-0.215	0.27	0.373	0.959
CCCCCC1=C2CNC(CC(C)C)(C(=O)OC)C=C2C(C)C1=O (stereo not given)	0.452	0.72	0.952	5.08 (inactive)	0.071	-0.361	-0.73	-0.403	-0.756	1.23
O=C1C2C=CC(C(O)c3c(F)cccc3Cl)N(Nc3ccc([N+](=O)[O-])cc3)C2C(=O)N1c1ccccc1 (stereo not given)	0.77	-0.124	-0.0918	-0.108 (inactive)	1.2	1.27	0.518	1.45	0.875	0.191
CCCC[C@H]1C[C@@H]1[C@@H]1N(C(C)=O)[C@H](c2cccc(OC)c2)CC12CC2	-0.497	0.692	0.878	-1.86 (inactive)	0.0847	0.114	-0.0128	0	-0.556	0.596
C=CCN1Cc2ccccc2[C@H]2OC(c3ccc(OCCCO)cc3)=N[C@@]2(CCS(=O)(=O)c2ccccc2)C1=O	1.45	1.07	1.35	0.767 (inactive)	0.728	1.26	0.714	1.38	0.933	0.852
